Shown are actives, neighbours in structure and some others; about 2.4% of the full set was active somewhere.
D2 PAM-1: D2 dopamine receptor (human) potentiation; P14416; HEK293 T-REx D2, calcium flux, EC20 dopamine potentiation; potentiation, % at 10 µM; 0.34% of 340,000 active;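 active = potentiation over 3 SD above the plate norm, cut at about 30% in these data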
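Potentiation of an EC20 dopamine calcium response is measured in a force-coupled, tetracycline-inducible Hek293 Trex D2 line. Compound-only kinetic reads over 180 s flag agonists before dopamine addition.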
D2 antag: antagonists of human D2 dopamine receptor; inhibition, % at 10 µM; P14416; 2% of 340,000 active; HEK293 TREx D2 cells, calcium flux, dopamine EC80; in the data active = inhibition above about 30%; inactive = below that, where a call was filed
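Compounds are added to dye-loaded, induced HEK293 T-REx cells coupled to calcium release via D2; after a 3 min kinetic read an EC80 dopamine stimulus is given and fluorescence is recorded for 3 more min.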
D2 PAM-2: positive allosteric modulators of human D2 dopamine receptor | 0.23% of 360,000 active | potentiation, % (test concentration not listed) | DiscoveRx D2 beta-arrestin cells, luminescence, 90 min; 100% = 57 uM dopamine signal | P14416 | AID 624464; in the data active = potentiation above about 50%; inconclusive = mostly about 30% to 49%
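PathHunter beta-arrestin assay in DiscoveRx D2 cells. Compounds were added with an EC20 of dopamine (50 nM final) for 90 min at 37 deg C. Luminescence was read 1 h after detection reagent, with 57 uM dopamine as the EC100 control.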
D2 ag-1: agonists of human D2 dopamine receptor (beta-arrestin) | P14416 | DiscoveRx PathHunter D2 beta-arrestin, luminescence, 90 min; 100% = 57 uM dopamine signal | 0.084% of 360,000 active | activation, % (concentration not given with the values); in the data active = activation above about 40%; inconclusive = between about 15% and that limit
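DiscoveRx PathHunter D2 beta-arrestin cells (2,100/well) attached overnight, then compound-stimulated 90 min at 37 C in HBSS/10 mM HEPES/0.1% Tween-20 buffer; beta-galactosidase complementation read by luminescence after 1 h at ambient temperature. Dopamine 57 uM final (EC100) as control.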
D2 ag-2: D2 dopamine receptor (human) agonism. 0.53% of 340,000 active. activation, % at 2 µM. HEK293 T-REx D2 cells, calcium flux agonist mode;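 active = activation over 3 SD above normal in the single-dose calcium agonist read, cut at about 30% in these data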
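Tetracycline-induced HEK293 Trex cells with D2 receptor force-coupled to calcium signaling, plated overnight at 30 C and loaded with no-wash calcium dye. Calcium flux read kinetically for 180 s after compound addition; responses flag agonists.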
D3 ag: D3 receptor agonism confirmed, beta-arrestin readout; DiscoveRx D3 beta-arrestin cells, luminescence, 90 min; shares compounds with D2 ag-2; AID 720506; Potency, µM (series often up to 76.9 µM), hits mostly activators; 4% of 2,300 active; also: nearly all actives have a fitted effect of over 70% in size
Target sequence (P35462 whole entry, looked up): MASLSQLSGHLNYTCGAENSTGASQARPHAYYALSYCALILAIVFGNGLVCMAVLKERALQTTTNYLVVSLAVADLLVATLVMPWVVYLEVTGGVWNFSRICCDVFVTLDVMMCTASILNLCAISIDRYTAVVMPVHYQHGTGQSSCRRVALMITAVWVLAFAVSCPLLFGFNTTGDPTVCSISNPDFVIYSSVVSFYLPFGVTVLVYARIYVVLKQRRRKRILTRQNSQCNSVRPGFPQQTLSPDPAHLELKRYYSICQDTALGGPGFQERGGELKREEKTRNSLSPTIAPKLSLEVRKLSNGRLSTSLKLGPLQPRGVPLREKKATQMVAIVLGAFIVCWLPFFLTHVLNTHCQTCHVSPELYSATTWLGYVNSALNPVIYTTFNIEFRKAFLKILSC
D2 ag-3: counter-screen for D3 agonists: human D2 dopamine receptor agonism; shares compounds with D2 ag-2; Potency, µM (titrated, usually from 76.9 µM), usual class: activators; DiscoveRx PathHunter D2 beta-arrestin, luminescence, 90 min; response scale: percent relative to full dopamine signal; 5.9% of 2,300 active; AID 720507; also: nearly all actives have a fitted effect of over 70% in size
Large screens that a line does not name were inactive (follow-up assays come after a bar, where shown). Unless noted, calls follow the shape of the dose curve; as a rule, active = well fitted activation curve with a large enough effect; inconclusive = small, poorly fitted or top-dose-only effect; inactive = flat fitted curve, though single readings scatter.

Cc1ccc(S(=O)(=O)N(C)C)cc1NC(=O)C1CCN(C(=O)Nc2ccccc2)CC1	D2 antag 73 | D3 ag inactive | D2 ag-3 inactive
CCOc1ccccc1CNC(=O)CN1C(=O)C2CCCCN2c2ccc(C(=O)N(C)C)cc21 (stereo not given)	none (no result: D2 PAM-1, D2 antag, D2 PAM-2, D2 ag-1)
COc1ccc(/C=C\C(=O)NCC(=O)N/N=C/c2ccc(O)cc2O)cc1	none
COc1ccc(C)cc1N/C(N)=N/c1nc(C)cc(C)n1	none
O=Cc1c(N2CCCCCC2)nc2ccccn2c1=O	D2 ag-2 56 | D3 ag inactive | D2 ag-3 inactive
Cc1ccc(C(=O)/C=C/Nc2ccc(S(=O)(=O)Nc3cc(C)nc(C)n3)cc2)cc1	none | D3 ag inactive | D2 ag-3 inactive
CC(C)Sc1ncnc2c1oc1ccccc12	none | D3 ag inactive | D2 ag-3 inactive
COc1cc(OC)cc(C(=O)N2CCC(N3CCN(c4ccccc4)CC3)CC2)c1	D2 antag 37.1, D2 ag-2 43.1 | D3 ag inactive | D2 ag-3 inactive
COc1ccc(CNC(=O)c2cc3c(=O)n(Cc4ccco4)ccc3nc2C)c(OC)c1	none (no result: D2 antag, D2 PAM-2, D2 ag-1)
Cc1ccc(C(=O)NCCSC(C)(C)C)cc1	none
CCOc1ccc(CCNc2ncnc3onc(-c4ccc(Cl)cc4)c23)cc1	none (no result: D2 PAM-1, D2 antag, D2 PAM-2, D2 ag-1)
COc1cc(OC)c(NC(=O)CCS(=O)(=O)c2ccc3c(c2)oc(=O)n3C)cc1Cl	none (no result: D2 antag, D2 PAM-2, D2 ag-1)
COc1ccc(C(=O)Nc2ccc([N+](=O)[O-])cn2)cc1OC	none
Cc1cccc(N2CCN(S(=O)(=O)c3c(C(=O)N4CCC(C)CC4)c(C)n(C)c3C)CC2)c1C	none (no result: D2 antag, D2 PAM-2, D2 ag-1, D2 ag-2)
O=C(Cc1ccccc1)NNC(=S)Nc1ccc(Cl)cc1	D2 ag-2 44.3 | D3 ag inactive | D2 ag-3 inactive
CC(=O)Nc1ccc(NC(=O)C2CCCN(S(=O)(=O)c3ccc(-n4cnnn4)cc3)C2)cc1 (stereo not given)	none (no result: D2 PAM-1)
COc1ccccc1N1CCN(Cc2ccsc2)CC1	D2 antag 104, D2 ag-2 56 | D3 ag inactive | D2 ag-3 inactive
COc1ccc(C)cc1NC(=O)Nc1ccccc1OCc1cc(=O)n2ccccc2n1	none (no result: D2 antag, D2 PAM-2, D2 ag-1)
C#CCNC(=O)C1=C[C@@H](c2ccc(C#C)cc2)[C@H](CCCO)[C@@H](OCC)O1	D2 antag 32 | D3 ag inactive | D2 ag-3 inactive
CCc1ccc2c(CN3CCC(C(=O)OC)CC3)cc(=O)oc2c1	D2 antag 106, D2 ag-1 66, D2 ag-2 106 | D3 ag 4µM | D2 ag-3 8.9µM
COc1ccc(OC)c(NS(=O)(=O)c2ccc(-c3cc(C)no3)s2)c1	none (no result: D2 antag, D2 PAM-2, D2 ag-1)
Cc1ccc(NC(=O)CN2CCN(C3CCCCC3)C(=O)C2=O)cc1C	none (no result: D2 antag, D2 PAM-2, D2 ag-1)
CC1=NN(C(N)=S)C(=O)C1N=Nc1ccccc1C(=O)O (stereo not given)	none (no result: D2 PAM-1, D2 antag, D2 ag-2) | D3 ag inactive | D2 ag-3 inactive
COc1ccccc1C1(O)CCN(CC(=O)Nc2nc(-c3ccccc3)cs2)CC1	D2 ag-2 32 | D3 ag inactive | D2 ag-3 inactive
CCOc1ccc(CN2C(=O)C(=O)c3cccc(C)c32)cc1OC	none (no result: D2 antag, D2 PAM-2, D2 ag-1)
O=C(CSc1nnc(-c2ccco2)n1CC1CCCO1)N1CCCCC1 (stereo not given)	none
Cc1[nH]c2ccccc2c1NC(=O)CN1CCN(C(=O)c2ccco2)CC1	D2 antag 61, D2 PAM-2 inconclusive, D2 ag-1 54, D2 ag-2 87 | D3 ag inactive | D2 ag-3 inconclusive
Cc1cc(C)c(S(=O)(=O)N2CCN(c3ccc([N+](=O)[O-])c(NCc4ccco4)c3)CC2)c(C)c1	none
COc1ccccc1CNC(=O)C1CCCN(S(=O)(=O)c2ccc3c(c2)oc(=O)n3C)C1 (stereo not given)	none (no result: D2 antag, D2 PAM-2, D2 ag-1)
CC1=C(C(=O)N2CCN(c3ccc(Cl)cc3)CC2)C2(CCC(C)CC2)OC1=O (stereo not given)	none (no result: D2 antag, D2 PAM-2, D2 ag-1)
Cc1ccc(CN2CCN(CCCc3ccccc3)CC2CCO)cc1 (stereo not given)	D2 antag 49.2, D2 ag-2 53.1 | D3 ag inactive | D2 ag-3 inactive
COCCN(C(=O)c1ccc(COc2ccccc2)o1)c1c(N)n(CC(C)C)c(=O)[nH]c1=O	none | D3 ag inactive | D2 ag-3 inactive
COc1cccc(CNC(=O)c2ccc3c(c2)N(Cc2ccc(F)cc2Cl)C(=O)c2ccccc2S3)c1	none (no result: D2 antag, D2 PAM-2, D2 ag-1)
Cc1cc(C)c(S(=O)(=O)NC2CC(C)(C)NC(C)(C)C2)cc1C	D2 ag-2 30.0 | D3 ag inactive | D2 ag-3 inactive
CCN1C(=O)[C@H]2[C@@H](c3ccc(C)cc3)N3C(=O)N(c4ccc(C)cc4)C(=O)[C@@]3(Cc3ccc(Cl)cc3)[C@H]2C1=O	D2 ag-2 45 | D3 ag inactive | D2 ag-3 inactive
CCN(CC)S(=O)(=O)c1ccc2nc(NC(=O)c3cccnc3)sc2c1	none (no result: D2 antag, D2 PAM-2, D2 ag-1)
CCN1CCN(C/C(C)=C/c2ccccc2)CC1	none
COc1cccc(/C=N/Nc2ccc(S(=O)(=O)O)cc2)c1O	none (no result: D2 PAM-1, D2 antag, D2 ag-2)
COc1ccc(/C=N/NC(=O)CCN2CCN(c3ccccc3)CC2)c(OC)c1OC	D2 antag 84, D2 ag-1 inconclusive, D2 ag-2 80 | D3 ag inactive | D2 ag-3 inconclusive
CC[n+]1c(-c2ccccc2)csc1Nc1c(C)n(C)n(-c2ccccc2)c1=O	D2 ag-2 50 | D3 ag inactive | D2 ag-3 inactive
O=C(O)[C@@H]1[C@H]2C[C@H]3c4[nH]c5ccccc5c4CCN3C[C@@H]2CC[C@@H]1O	D2 antag 68, D2 ag-2 41 | D3 ag inactive | D2 ag-3 inconclusive
Cc1ccc(C)c(C(=O)CSc2nc3cc(C(=O)NC4CCCC4)ccc3c(=O)n2CC2CCCO2)c1 (stereo not given)	none (no result: D2 antag, D2 PAM-2, D2 ag-1)
Cc1cc(C)n(S(=O)(=O)c2cc(C(=O)O)c(Cl)cc2Cl)n1	none (no result: D2 PAM-1)
